# Experiments:
# Test in all cases: DAPPL (digital affinity profiling via proximity ligation, sequencing); 10 mM Tris-HCl pH 7.5, 50 mM NaCl, 1 mM DTT, 4% glycerol, room temperature, 30 min; GST-TFs on glutathione beads, 16-mer random dsDNA library, 0.1% formaldehyde crosslink after washing; high values mean tight binding
# Settings in all cases: protein: recombinant; tags: N-terminal GST; dsDNA, one strand shown
# [1] = molecular target: T1, FLI1 (Homo sapiens, UniProt Q01543 1-452)
# T1 sequence: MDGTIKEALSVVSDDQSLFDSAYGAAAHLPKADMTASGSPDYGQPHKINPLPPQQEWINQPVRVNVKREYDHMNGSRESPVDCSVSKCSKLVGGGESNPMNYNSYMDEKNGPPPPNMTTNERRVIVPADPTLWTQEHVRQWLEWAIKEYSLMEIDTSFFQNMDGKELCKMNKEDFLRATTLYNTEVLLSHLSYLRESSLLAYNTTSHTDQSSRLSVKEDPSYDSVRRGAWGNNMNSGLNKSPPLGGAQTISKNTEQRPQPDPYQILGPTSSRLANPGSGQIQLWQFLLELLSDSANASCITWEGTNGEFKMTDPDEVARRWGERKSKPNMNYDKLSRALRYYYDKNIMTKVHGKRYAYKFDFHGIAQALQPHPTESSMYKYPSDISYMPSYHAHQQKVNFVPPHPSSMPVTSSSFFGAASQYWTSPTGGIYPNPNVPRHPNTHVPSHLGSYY
# Method in brief: (§1)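 After expression in yeast as GST fusions, human transcription factors were bound to glutathione beads, DNA-barcoded and mixed with a tag-only sample. The pools were incubated with 200 nmole of a 16-mer random double-stranded DNA library in Tris/NaCl/DTT/glycerol buffer (30 min, room temperature), washed and crosslinked with 0.1% formaldehyde. Proximity ligation with BsaI/T4 ligase ran for 1 h at 37 °C, before PCR amplification and sequencing on an Illumina NextSeq500. Binding signal is a hexamer's read frequency for a factor divided by its frequency for the tag-only sample.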
# [2] = molecular target: T2, ELK1 (Homo sapiens, UniProt P19419 1-428)
# T2 sequence: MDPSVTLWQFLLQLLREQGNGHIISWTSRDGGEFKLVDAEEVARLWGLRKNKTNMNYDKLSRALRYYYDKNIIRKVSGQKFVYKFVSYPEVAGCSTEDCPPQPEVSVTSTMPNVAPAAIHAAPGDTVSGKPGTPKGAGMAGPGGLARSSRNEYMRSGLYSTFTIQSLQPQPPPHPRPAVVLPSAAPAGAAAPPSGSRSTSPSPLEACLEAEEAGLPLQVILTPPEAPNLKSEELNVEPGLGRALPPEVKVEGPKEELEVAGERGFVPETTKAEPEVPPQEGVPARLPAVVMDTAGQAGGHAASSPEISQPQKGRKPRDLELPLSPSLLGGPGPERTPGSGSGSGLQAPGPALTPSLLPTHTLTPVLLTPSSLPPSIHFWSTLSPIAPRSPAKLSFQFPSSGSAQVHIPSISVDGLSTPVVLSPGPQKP
# Method in brief: as §1
# [3] = molecular target: T3, GABPA (Homo sapiens, UniProt Q06546 1-454)
# T3 sequence: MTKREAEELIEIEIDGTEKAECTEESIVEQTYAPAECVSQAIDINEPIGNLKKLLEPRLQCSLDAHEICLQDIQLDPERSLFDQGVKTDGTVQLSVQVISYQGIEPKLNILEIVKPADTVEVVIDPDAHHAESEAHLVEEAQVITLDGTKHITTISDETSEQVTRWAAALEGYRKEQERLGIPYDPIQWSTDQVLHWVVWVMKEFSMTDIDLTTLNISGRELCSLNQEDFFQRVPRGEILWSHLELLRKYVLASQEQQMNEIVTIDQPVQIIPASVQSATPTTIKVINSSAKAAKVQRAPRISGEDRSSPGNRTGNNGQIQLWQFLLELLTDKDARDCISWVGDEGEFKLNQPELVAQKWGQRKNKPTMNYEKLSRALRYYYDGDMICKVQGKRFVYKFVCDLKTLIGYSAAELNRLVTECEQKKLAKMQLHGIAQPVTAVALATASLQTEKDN
# Method in brief: as §1
# [4] = molecular target: T4, ERG (Homo sapiens, UniProt P11308 1-479)
# T4 sequence: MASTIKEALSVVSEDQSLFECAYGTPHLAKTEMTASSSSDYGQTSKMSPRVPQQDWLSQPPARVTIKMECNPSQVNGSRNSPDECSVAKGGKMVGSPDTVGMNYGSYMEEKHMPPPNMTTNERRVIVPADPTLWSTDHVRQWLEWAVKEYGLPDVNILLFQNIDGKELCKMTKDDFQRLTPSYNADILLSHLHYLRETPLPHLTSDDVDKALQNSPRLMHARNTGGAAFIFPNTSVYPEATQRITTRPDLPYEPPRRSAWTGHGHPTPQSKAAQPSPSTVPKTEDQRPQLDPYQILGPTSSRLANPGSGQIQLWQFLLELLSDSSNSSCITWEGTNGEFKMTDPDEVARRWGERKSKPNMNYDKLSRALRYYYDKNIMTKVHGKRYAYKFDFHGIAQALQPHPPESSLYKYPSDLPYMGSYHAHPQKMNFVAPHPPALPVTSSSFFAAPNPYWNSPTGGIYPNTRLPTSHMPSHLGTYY
# Method in brief: as §1
# [5] = molecular target: ELF1 (Homo sapiens, UniProt P32519 1-619)
# Chain of ELF1 (P32519 whole entry): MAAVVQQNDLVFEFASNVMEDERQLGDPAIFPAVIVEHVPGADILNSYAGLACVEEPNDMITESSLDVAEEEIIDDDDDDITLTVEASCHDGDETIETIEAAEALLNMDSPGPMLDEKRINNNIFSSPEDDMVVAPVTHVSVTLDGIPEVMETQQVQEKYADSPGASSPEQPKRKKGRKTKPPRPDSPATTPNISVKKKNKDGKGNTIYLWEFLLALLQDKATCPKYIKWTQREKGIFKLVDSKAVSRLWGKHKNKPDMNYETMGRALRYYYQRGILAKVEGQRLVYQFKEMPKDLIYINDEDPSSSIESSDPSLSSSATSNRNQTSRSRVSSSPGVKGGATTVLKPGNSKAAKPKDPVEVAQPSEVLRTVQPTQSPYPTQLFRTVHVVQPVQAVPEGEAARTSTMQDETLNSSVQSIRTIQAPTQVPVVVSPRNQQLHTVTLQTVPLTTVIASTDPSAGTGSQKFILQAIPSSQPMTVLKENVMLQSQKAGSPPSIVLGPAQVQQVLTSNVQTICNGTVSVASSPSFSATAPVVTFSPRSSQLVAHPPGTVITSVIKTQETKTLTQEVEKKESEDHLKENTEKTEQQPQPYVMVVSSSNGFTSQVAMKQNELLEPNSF
# Method in brief: as §1
# [6] = molecular target: T5, EHF (Homo sapiens, UniProt Q9NZC4 1-300)
# T5 sequence: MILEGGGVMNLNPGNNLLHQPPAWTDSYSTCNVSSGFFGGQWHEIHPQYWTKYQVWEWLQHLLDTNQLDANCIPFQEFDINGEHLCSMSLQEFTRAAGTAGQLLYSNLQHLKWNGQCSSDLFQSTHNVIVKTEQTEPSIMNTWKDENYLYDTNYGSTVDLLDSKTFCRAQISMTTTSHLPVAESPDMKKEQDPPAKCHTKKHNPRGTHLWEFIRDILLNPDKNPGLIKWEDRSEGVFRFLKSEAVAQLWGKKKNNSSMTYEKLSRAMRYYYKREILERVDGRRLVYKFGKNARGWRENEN
# Method in brief: as §1
# [7] = molecular target: SPI1 (Homo sapiens, UniProt P17947 1-270)
# Method in brief: as §1
# [8] = molecular target: SPIB (Homo sapiens, UniProt Q01892 1-262)
# Chain of SPIB (Q01892 whole entry): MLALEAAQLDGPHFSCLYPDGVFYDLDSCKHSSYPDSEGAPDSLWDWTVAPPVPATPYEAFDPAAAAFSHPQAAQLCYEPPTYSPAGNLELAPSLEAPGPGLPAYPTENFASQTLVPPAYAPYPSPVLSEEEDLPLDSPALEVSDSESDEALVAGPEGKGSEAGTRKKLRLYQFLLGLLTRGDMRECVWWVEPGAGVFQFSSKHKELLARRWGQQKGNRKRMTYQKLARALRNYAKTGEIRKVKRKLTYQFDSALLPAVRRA
# Method in brief: as §1
# [9] = molecular target: T6, ELK3 (Homo sapiens, UniProt P41970 1-407)
# T6 sequence: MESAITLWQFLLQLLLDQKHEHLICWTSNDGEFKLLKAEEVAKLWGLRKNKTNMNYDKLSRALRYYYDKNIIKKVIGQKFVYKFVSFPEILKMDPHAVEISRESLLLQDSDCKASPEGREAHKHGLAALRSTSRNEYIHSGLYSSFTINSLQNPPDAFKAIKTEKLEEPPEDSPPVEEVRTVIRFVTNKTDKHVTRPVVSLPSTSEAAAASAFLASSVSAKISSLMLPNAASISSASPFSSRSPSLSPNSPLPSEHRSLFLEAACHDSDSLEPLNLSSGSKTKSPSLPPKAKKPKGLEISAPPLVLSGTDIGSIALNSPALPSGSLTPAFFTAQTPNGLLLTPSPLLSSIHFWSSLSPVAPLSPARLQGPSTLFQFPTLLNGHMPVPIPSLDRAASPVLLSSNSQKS
# Method in brief: as §1
# [10] = molecular target: T7, FEV (Homo sapiens, UniProt Q99581 1-238)
# T7 sequence: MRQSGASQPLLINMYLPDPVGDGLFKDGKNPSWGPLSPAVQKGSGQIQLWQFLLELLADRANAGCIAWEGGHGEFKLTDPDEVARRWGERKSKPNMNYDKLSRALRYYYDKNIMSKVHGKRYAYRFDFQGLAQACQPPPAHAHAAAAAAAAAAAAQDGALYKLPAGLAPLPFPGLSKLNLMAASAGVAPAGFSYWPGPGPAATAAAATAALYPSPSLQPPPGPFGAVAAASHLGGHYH
# Method in brief: as §1
# [11] = molecular target: ETV5 (Homo sapiens, UniProt P41161 1-510)
# Chain of ETV5 (P41161 whole entry): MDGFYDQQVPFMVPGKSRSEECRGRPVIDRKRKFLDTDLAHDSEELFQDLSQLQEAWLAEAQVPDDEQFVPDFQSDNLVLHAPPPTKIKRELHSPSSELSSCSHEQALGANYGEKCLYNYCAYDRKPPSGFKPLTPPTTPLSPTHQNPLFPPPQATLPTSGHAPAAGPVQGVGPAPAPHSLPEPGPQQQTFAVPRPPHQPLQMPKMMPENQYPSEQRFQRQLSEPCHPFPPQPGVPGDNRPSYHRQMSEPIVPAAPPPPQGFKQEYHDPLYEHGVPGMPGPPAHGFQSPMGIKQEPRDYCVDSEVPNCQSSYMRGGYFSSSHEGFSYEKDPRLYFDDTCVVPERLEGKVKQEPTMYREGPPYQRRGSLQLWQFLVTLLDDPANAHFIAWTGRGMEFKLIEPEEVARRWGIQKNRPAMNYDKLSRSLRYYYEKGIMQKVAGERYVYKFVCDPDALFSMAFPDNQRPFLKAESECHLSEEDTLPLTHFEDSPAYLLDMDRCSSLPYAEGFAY
# Method in brief: as §1
# [12] = molecular target: T8, SPIC (Homo sapiens, UniProt Q8N5J4 1-248)
# T8 sequence: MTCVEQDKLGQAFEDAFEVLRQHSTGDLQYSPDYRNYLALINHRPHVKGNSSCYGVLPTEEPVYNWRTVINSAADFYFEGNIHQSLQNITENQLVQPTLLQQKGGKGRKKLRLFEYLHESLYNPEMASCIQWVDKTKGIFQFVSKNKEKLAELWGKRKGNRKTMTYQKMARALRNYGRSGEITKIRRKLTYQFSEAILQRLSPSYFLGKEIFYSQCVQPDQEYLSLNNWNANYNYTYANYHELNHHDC
# Method in brief: as §1
# [13] = molecular target: ELF4 (Homo sapiens, UniProt Q99607 1-663)
# Chain of ELF4 (Q99607 whole entry): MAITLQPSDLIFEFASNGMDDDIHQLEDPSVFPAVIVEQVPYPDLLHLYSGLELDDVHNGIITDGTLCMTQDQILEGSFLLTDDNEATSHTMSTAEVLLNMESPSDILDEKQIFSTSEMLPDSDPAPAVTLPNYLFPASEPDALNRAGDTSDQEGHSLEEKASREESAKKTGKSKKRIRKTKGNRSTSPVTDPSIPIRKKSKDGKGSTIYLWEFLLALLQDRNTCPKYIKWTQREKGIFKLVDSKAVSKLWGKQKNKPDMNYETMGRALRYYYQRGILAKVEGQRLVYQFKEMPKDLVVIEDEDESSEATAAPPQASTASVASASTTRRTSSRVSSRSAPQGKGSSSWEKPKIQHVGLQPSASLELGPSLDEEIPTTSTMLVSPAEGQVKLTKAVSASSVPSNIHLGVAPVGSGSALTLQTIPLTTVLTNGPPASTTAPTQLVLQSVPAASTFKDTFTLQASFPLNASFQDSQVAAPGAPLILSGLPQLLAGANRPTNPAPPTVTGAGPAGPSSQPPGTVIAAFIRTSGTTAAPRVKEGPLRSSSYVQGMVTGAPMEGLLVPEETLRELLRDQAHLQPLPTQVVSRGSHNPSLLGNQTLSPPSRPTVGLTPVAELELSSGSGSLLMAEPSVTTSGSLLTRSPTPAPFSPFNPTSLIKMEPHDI
# Method in brief: as §1
# [14] = molecular target: T9, ERF (Homo sapiens, UniProt P50548 1-548)
# T9 sequence: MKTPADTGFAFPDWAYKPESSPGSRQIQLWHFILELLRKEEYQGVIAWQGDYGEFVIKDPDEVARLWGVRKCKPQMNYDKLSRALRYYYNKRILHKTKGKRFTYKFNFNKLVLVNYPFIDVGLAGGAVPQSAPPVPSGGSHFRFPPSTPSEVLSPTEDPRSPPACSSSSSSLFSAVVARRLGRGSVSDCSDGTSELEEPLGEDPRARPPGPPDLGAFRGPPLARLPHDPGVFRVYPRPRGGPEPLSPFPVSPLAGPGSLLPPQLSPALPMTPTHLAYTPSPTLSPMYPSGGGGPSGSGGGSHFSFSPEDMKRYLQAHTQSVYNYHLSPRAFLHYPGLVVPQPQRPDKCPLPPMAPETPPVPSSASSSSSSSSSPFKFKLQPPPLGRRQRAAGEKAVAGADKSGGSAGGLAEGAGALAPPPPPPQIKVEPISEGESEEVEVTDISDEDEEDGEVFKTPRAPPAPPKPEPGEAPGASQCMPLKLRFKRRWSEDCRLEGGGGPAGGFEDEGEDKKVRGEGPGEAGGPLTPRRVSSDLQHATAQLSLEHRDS
# Method in brief: as §1
# [15] = molecular target: T10, ETV3L (Homo sapiens, UniProt Q6ZN32 1-361)
# T10 sequence: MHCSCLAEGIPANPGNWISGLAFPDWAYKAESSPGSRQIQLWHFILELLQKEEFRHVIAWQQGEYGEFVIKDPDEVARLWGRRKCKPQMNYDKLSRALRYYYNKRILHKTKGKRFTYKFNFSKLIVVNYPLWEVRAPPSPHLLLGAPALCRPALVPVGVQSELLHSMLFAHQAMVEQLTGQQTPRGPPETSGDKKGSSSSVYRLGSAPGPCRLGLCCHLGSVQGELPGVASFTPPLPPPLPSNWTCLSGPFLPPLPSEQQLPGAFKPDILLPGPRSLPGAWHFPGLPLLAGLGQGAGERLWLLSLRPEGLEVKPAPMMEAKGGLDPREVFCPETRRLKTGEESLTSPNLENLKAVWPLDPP
# Method in brief: as §1
# [16] = molecular target: T11, ETS2 (Homo sapiens, UniProt P15036 1-469)
# T11 sequence: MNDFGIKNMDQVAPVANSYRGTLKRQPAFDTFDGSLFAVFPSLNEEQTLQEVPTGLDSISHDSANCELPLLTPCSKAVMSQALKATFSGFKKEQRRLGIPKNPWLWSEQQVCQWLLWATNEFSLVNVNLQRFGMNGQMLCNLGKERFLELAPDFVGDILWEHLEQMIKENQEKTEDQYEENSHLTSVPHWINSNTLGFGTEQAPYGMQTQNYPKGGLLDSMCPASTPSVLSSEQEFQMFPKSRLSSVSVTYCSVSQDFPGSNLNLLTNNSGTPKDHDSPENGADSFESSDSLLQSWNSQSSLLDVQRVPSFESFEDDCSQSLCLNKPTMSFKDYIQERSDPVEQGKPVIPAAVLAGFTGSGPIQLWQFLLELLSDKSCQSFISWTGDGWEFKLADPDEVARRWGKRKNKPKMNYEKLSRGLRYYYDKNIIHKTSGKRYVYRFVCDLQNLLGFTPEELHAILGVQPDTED
# Method in brief: as §1
# [17] = molecular target: T12, SPDEF (Homo sapiens, UniProt O95238 1-335)
# T12 sequence: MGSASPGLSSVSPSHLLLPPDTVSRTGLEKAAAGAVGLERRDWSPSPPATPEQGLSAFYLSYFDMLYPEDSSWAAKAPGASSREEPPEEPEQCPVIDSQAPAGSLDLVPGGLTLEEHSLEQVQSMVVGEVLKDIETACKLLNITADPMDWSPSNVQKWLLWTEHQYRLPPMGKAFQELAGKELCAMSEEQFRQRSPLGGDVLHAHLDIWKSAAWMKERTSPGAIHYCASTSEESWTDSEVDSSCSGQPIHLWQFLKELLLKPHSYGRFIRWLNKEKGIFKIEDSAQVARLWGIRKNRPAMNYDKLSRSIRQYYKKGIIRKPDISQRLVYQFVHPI
# Method in brief: as §1
# [18] = molecular target: T13, ETV3 (Homo sapiens, UniProt P41162-2 1-143)
# T13 sequence: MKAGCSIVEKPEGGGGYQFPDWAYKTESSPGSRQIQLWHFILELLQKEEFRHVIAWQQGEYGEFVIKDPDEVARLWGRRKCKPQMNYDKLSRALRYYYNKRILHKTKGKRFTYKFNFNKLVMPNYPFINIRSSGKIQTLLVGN
# Method in brief: as §1
# [19] = molecular target: ETV6 (Homo sapiens, UniProt P41212 1-452)
# Chain of ETV6 (P41212 whole entry): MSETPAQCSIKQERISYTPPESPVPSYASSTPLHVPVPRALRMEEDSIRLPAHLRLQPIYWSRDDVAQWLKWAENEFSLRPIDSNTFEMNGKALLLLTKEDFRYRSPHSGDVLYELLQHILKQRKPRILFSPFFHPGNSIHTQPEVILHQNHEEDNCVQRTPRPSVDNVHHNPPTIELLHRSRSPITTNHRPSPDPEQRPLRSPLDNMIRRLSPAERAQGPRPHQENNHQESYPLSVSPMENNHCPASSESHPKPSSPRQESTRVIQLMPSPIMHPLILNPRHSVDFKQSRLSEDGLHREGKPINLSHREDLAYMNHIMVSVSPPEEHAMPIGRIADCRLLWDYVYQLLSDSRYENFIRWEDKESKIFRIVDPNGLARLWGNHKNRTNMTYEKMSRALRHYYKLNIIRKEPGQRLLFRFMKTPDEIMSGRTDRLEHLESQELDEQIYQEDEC
# Method in brief: as §1
sequence,measurement,setting,value
CATACC,binding signal,[1],"1.03 fold enrichment (6-mer frequency, TF over GST control)"
same,binding signal,[2],"1.06 fold enrichment (6-mer frequency, TF over GST control)"
same,binding signal,[3],"1.11 fold enrichment (6-mer frequency, TF over GST control)"
same,binding signal,[4],"1.03 fold enrichment (6-mer frequency, TF over GST control)"
same,binding signal,[5],"1.09 fold enrichment (6-mer frequency, TF over GST control)"
same,binding signal,[6],"1.1 fold enrichment (6-mer frequency, TF over GST control)"
same,binding signal,[7],"1.03 fold enrichment (6-mer frequency, TF over GST control)"
same,binding signal,[8],"1.04 fold enrichment (6-mer frequency, TF over GST control)"
same,binding signal,[9],"1.09 fold enrichment (6-mer frequency, TF over GST control)"
same,binding signal,[10],"1.07 fold enrichment (6-mer frequency, TF over GST control)"
same,binding signal,[11],"1.04 fold enrichment (6-mer frequency, TF over GST control)"
same,binding signal,[12],"1.03 fold enrichment (6-mer frequency, TF over GST control)"
same,binding signal,[13],"1.1 fold enrichment (6-mer frequency, TF over GST control)"
same,binding signal,[14],"1.03 fold enrichment (6-mer frequency, TF over GST control)"
same,binding signal,[15],"1.17 fold enrichment (6-mer frequency, TF over GST control)"
same,binding signal,[16],"1.1 fold enrichment (6-mer frequency, TF over GST control)"
same,binding signal,[17],"1.14 fold enrichment (6-mer frequency, TF over GST control)"
same,binding signal,[18],"1.06 fold enrichment (6-mer frequency, TF over GST control)"
same,binding signal,[19],"1.01 fold enrichment (6-mer frequency, TF over GST control)"

# From article PMC7862700, “An all-to-all approach to the identification of sequence-specific readers for epigenetic DNA modifications on cytosine”
